This is part of a sample that, as a whole, favours compounds with a hit. Of some 83,000 tested, about 20% had one in any assay.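 48-hour exposure, single concentration, 96-well plates; percent growth endpoint where 0 means no net growth. Active: below 10.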 A number with no mark means an inactive call. Calls of active or inactive are those of the source.
System: HL-60(TB) leukemia
Experiment: NCI-60 one-dose screen, 48 h (100 = growth as untreated, 0 = no growth, -100 = all killed)
Conditions: 10 µM unless noted

Row | SMILES | growth
1 | CCc1ccc(CCC(=O)Nc2ncc(Cc3ccc(Cl)cc3)s2)o1 | -39.6% (active)
2 | CCOC(=O)C/C(C)=N\NC(=O)c1ccncc1 | 99.4%
3 | O=C1C=C(Cl)C(=O)c2ccccc21 | 57.3%
4 | C#CC(OC(=O)N(C)C)(c1ccccc1)c1ccc(F)cc1 (stereo not given) | 127%
5 | CCCC(CC)(C(=O)Nc1ccc2nc(C)cc(N)c2c1)C(=O)Nc1ccc2nc(C)cc(N)c2c1 | 100%
6 | NC(=S)NS(=O)(=O)c1ccc(N)cc1 | 94.5%
7 | CNC1(C#N)CCN(Cc2ccccc2)CC1 | 168%
8 | CCN1C(=O)N(CC)C2C1N=C(SCc1ccc(Cl)cc1)N2/N=C/C=C/c1ccccc1OC (stereo not given) | 37.9%
9 | S=c1ccnc[nH]1 | 59.3%
10 | O=C1OC(Cc2ccccc2)C1c1ccccc1 (stereo not given) | 84.7%
11 | COc1ccc(/C=N/NC(=O)c2cnn(CC(O)Cc3ccccc3)c2N)cc1OC1CCCC1 (stereo not given) | 105%
12 | CC12CC(C#N)CCC1O2 (stereo not given) | 101%
13 | NNC(=O)c1ccc(-n2nc(-c3ccccc3)c3ccccc32)cc1 | 93%
14 | COc1cccc2nc(Nc3ccc(NC(=O)c4ccc5ncccc5c4)cc3)ccc12 | 91%
15 | Nc1nc(-c2ccccn2)cc(-c2cc(-c3ccccn3)nc(N)n2)n1 | 105%
16 | N#Cc1c(-c2ccccc2)nc2c(c(-c3ccccc3)nn2-c2ccccc2)c1-c1ccc(N2CCOCC2)cc1 | 65.4%
17 | CCC(C)/C(=C\C#N)NCCCN/C(=C/C#N)C(C)CC (stereo not given) | 64.6%
18 | CCOC(=O)c1ccc(NC(=S)P(=O)(c2ccccc2)c2ccccc2)cc1 | 80.4%
19 | Nc1ccccc1C#Cc1ccccc1C#Cc1ccc(OCCCCCCOc2ccc(C#Cc3ccccc3C#Cc3ccccc3N)cc2)cc1 | 110%
20 | O=C(NS(=O)(=O)c1ccc2ccccc2c1)n1cc(-c2ccncc2)c(-c2ccc(Cl)c(O)c2)n1 | 43.3%

Row | SMILES | growth
21 | CC(C)CNCC(O)COc1ccc(C(C)(C)c2ccc(OCC(O)CNCC(C)C)cc2)cc1 (stereo not given) | 26%
22 | CN1CCN(c2ccc(-c3cc4c(Nc5ccc(F)c(Cl)c5)ncnn4c3)cn2)CC1 | 72.8%
23 | O=C(N/N=C\c1ccc(Cl)cc1Cl)c1ccncc1 | 87.6%
24 | Cc1ccc2c(c1)C(=O)C(c1c(-c3[nH]c(=O)c4ccc(C)cc4c3O)c(O)c3ccccc3c1O)=NC2=O | 8.93% (active)
25 | CC[N+](CC)(CCOCCOCC[N+](CC)(CC)Cc1ccc([N+](=O)[O-])cc1)Cc1ccc([N+](=O)[O-])cc1 | 93.4%
26 | O=S(=O)(/N=C1C=C/C(=N\S(=O)(=O)c2ccccc2)c2ccccc2\1)c1ccccc1 | 100%
27 | CC1(C)N=C(N)N=C(N)N1c1ccc(CCCCc2ccccc2)c(Cl)c1 | -25.5% (active)
28 | COc1cc(NC(=O)c2cccc(-c3cc(=O)c4c(O)c(OC)c(OC)cc4o3)c2)cc(OC)c1OC | 78%
29 | COc1c(B(O)O)cccc1-c1nc2ccc3[nH]ncc3c2c2c1CCCC2 | -28.1% (active)
30 | CC(=O)O[C@H]1C[C@@H]2C(C)(C)C(=O)CC[C@@]2(C)c2ccc(C(C)C)cc21 | 99.2%
31 | BrCc1cccc(C[P+](c2ccccc2)(c2ccccc2)c2ccccc2)c1 | 12.2%
32 | Cn1ccnc1C(=O)/C=C/c1ccc(C(=O)Nc2ccccc2F)cc1 | 5.22% (active)
33 | CC[C@@H](C)OC(=O)c1nn(C(C)=O)c2ccccc12 | 120%
34 | Cc1cc(C(C#N)c2ccc(Cl)cc2)c(Cl)cc1NC(=O)c1cc(I)cc(I)c1O (stereo not given) | 17.4%
35 | O=C1NN(C(=O)c2ccc(Cl)cc2)C(c2ccccc2)=N/C1=C\c1cn(-c2ccccc2)nc1-c1ccccc1 | 94.5%
36 | O=C(Nc1cccc([N+](=O)[O-])c1)c1ccc(Cl)c(Cl)c1 | 87.8%
37 | O=C(CCc1nnc(Cn2ccnc2)o1)c1nc2ccccc2[nH]1 | 106%
38 | COc1ccc(C(O)c2cc3c(N)c(C(=O)Nc4cccc(OC)c4)sc3nc2C)cc1 (stereo not given) | -55.9% (active)
39 | COc1cc2c(cc1OCCCCCOc1ccc(-n3c(C)nc4ccccc4c3=O)cc1)N=C[C@@H]1CCCN1C2=O | -33.8% (active)
40 | CSc1nc(-c2ccc(O)cc2O)c2c(=O)[nH]c(Nc3ccc(S(=O)(=O)Nc4nc(C)cc(C)n4)cc3)nc2n1 | 114%

Reference: PubChem BioAssay (NCI)
